According to PubChem BioAssay AID1211 (NMMLSC, 2008):
The source made the active and inactive calls. The rule behind the calls is not given here.

Biological target: Estrogen receptor (Homo sapiens) (UniProt P03372)
Experiment: displacement of fluorescent estrogen from ERalpha – cell-based, Cos7 ERalpha-GFP, flow cytometry, primary screen (AID 1211);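 note: 0% = DMSO vehicle wells and 100% = no E2-Alexa633 signal left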
Conditions: fluorescent ligand competition, stronger effect = higher value

Chain of Estrogen receptor (Homo sapiens) (P03372 whole entry, looked up): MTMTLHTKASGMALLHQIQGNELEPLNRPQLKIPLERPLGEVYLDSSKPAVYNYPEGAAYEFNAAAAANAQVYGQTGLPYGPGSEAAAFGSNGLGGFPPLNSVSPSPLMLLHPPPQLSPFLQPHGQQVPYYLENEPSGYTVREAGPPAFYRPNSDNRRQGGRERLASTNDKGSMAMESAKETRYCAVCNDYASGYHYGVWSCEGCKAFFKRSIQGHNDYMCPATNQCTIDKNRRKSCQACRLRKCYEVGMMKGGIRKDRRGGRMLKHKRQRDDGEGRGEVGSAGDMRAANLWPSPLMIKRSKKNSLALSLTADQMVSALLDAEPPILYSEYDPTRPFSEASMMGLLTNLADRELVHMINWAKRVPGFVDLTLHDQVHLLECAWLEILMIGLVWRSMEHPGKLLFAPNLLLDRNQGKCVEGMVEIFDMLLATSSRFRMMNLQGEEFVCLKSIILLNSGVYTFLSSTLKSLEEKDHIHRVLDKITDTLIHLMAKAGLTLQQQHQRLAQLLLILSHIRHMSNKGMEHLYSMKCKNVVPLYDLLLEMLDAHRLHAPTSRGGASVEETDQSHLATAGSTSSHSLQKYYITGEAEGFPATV

Row | Structure (SMILES) | inhibition of ligand binding (at 10 µM) | inhibition of ligand binding (binding inhibition, at 0.1 µM) [%]
1 | CC1(N2CCOCC2)CC2(O)C(=[N+]1[O-])CCc1nonc12 (stereo not given) | 34% (inactive) | 46
2 | c1coc(-c2nnc3sc(Cc4cccs4)nn23)c1 | 24% (inactive) | 14
3 | O=C(COC(=O)CCOc1ccccc1)NCc1ccco1 | 50% (inactive) | 57
4 | O=C(c1cccc(F)c1)N1CCN(C(=O)c2cc3ncc(Br)cn3n2)CC1 | 35% (inactive) | 50
5 | Cc1nnc(Oc2ccccc2F)c2ccccc12 | 36% (inactive) | 57
6 | Cc1ccc(Cc2cncc(O)c2)cc1S(=O)(=O)O | 36% (inactive) | 20
7 | O=C(OCC(=O)N1CCN(C(=O)c2ccco2)CC1)c1cc(-c2ccco2)nc2ccccc12 | 34% (active) | 77
8 | Cc1nn(-c2ccccc2)c(C)c1NC(=O)Cc1cccs1 | 11% (inactive) | 35
9 | FC(F)(F)c1ccc2c(c1)C1C=CCC1C(c1ccncc1)N2 (stereo not given) | 61% (inactive) | 27
10 | CCc1oc2ccccc2c1C(=O)c1cc(Br)c(O)c(Br)c1 | 0% (inactive) | 20
11 | CCn1nnc(NC(=O)CSc2ccc(Cl)cc2)n1 | 7% (inactive) | 10
12 | CC(C)CC(=O)Nc1ccc(C(=O)COc2ccc(-c3nnco3)cc2)cc1 | 28% (inactive) | 23
13 | O=C(Cn1nnc(-c2ccc3c(c2)OCO3)n1)NCc1ccco1 | 38% (inactive) | 62
14 | COc1ccc(Cl)cc1NC(=O)c1ocnc1C | 21% (inactive) | 3
15 | CCOC(=O)CN1C(c2ccc(O)cc2)Nc2ccc(Br)cc2C1c1ccccc1 (stereo not given) | 24% (inactive) | 11
